In PubChem BioAssay AID651681 (Broad Institute, 2012) one finds outcome data, which are given here for one molecule.

The structures appear in SMILES notation. The source made the active and inactive calls.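 The calls were made as follows: active = compound with fitted CDK2 half-maximal potency at or below twice its top tested dose; inconclusive = flat curve near 30 to 70% inhibition, or poor fit; inactive = the rest.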

The assay concerns the target Cyclin-dependent kinase 2 (Homo sapiens) + Cyclin-A2 (Homo sapiens) (UniProt P20248+P24941). Nature of the assay: CDK2/cyclin A inhibitors, off-target check, dose response, selectivity assay for Dyrk1A inhibitor project, biochemical, dry powder, set 3 (AID 651681).

Chain of Cyclin-dependent kinase 2 (Homo sapiens) + Cyclin-A2 (Homo sapiens) (P20248 whole entry, looked up, one chain of several): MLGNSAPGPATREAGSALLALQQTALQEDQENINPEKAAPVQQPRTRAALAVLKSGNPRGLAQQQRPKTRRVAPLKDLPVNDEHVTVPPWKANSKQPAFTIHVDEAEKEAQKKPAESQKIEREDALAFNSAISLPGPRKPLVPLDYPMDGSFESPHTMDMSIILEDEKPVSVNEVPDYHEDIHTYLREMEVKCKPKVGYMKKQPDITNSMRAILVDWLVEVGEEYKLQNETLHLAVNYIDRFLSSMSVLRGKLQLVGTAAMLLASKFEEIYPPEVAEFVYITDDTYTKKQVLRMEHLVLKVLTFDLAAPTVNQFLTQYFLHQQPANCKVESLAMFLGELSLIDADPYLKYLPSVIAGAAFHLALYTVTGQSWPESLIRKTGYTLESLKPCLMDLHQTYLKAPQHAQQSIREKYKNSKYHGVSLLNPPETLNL

Turning to `COc1ccc2c(c1)[nH]c1c(C)nccc12`, the result was inactive.
